Measurements as given in the supplement of paper PMC8728848.
Only a selection was taken, and the strongest signals are over-represented in it overall.

Key:
Experiment in all cases: glycan array binding signal (z-score within array); higher = stronger binding
Conditions in all cases: glycan notation: IUPAC condensed, linker removed
[1] = target: GlcNAc(b1-2)[GlcNAc(b1-4)]Man(a1-3)[GlcNAc(b1-4)][GlcNAc(b1-2)[GlcNAc(b1-6)]Man(a1-6)]Man(b1-4)GlcNAc(b1-4)[Fuc(a1-6)]GlcNAc
Method in brief: (§1)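 Negative Z-scores can be read as non-binding. The Z-score is calculated within each array and then averaged across arrays of one protein sequence at different concentrations or buffers and across linkers. Arrays, 3228 in all, were curated from the Consortium for Functional Glycomics database and kept only where the protein sequence was available.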

[2] = target: GlcNAc(b1-2)[GlcNAc(b1-6)]Man(a1-6)[GlcNAc(b1-2)Man(a1-3)]Man(b1-4)GlcNAc(b1-4)GlcNAc
Method in brief: as §1

[3] = target: GlcNAc(b1-3)Gal(b1-3)GalNAc
Method in brief: as §1

[4] = target: GlcNAc(b1-3)Gal(b1-4)GlcNAc(b1-3)Gal(b1-4)GlcNAc(b1-3)Gal(b1-4)GlcNAc(b1-3)Gal(b1-4)GlcNAc(b1-2)Man(a1-3)[GlcNAc(b1-3)Gal(b1-4)GlcNAc(b1-3)Gal(b1-4)GlcNAc(b1-3)Gal(b1-4)GlcNAc(b1-3)Gal(b1-4)GlcNAc(b1-2)Man(a1-6)]Man(b1-4)GlcNAc(b1-4)[Fuc(a1-6)]GlcNAc
Method in brief: as §1

[5] = target: GlcNAc(b1-3)Gal(b1-4)GlcNAc(b1-3)Gal(b1-4)GlcNAc(b1-3)Gal(b1-4)GlcNAc(b1-3)Gal(b1-4)GlcNAc(b1-2)[GlcNAc(b1-3)Gal(b1-4)GlcNAc(b1-3)Gal(b1-4)GlcNAc(b1-3)Gal(b1-4)GlcNAc(b1-3)Gal(b1-4)GlcNAc(b1-6)]Man(a1-6)[GlcNAc(b1-3)Gal(b1-4)GlcNAc(b1-3)Gal(b1-4)GlcNAc(b1-3)Gal(b1-4)GlcNAc(b1-3)Gal(b1-4)GlcNAc(b1-2)Man(a1-3)]Man(b1-4)GlcNAc(b1-4)[Fuc(a1-6)]GlcNAc
Method in brief: as §1

[6] = target: GlcNAc(b1-3)Gal(b1-4)GlcNAc(b1-6)[GlcNAc(b1-3)]Gal(b1-4)GlcNAc
Method in brief: as §1

[7] = target: GlcNAc(b1-3)Man
Method in brief: as §1

[8] = target: GlcNAc(b1-4)GlcNAc(b1-4)GlcNAc(b1-4)GlcNAc(b1-4)GlcNAc(b1-4)GlcNAc
Method in brief: as §1

[9] = target: GlcNAc6S(b1-3)Gal(b1-4)GlcNAc
Method in brief: as §1

[10] = target: Kdn(a2-6)Gal(b1-4)GlcNAc
Method in brief: as §1

[11] = target: Man(a1-3)[Man(a1-6)]Man(a1-6)[Man(a1-3)]Man
Method in brief: as §1

[12] = target: Man(b1-4)GlcNAc
Method in brief: as §1

[13] = target: Neu5Ac(a2-3)Gal(b1-3)GalNAc(b1-4)[Neu5Ac(a2-3)]Gal(b1-4)Glc
Method in brief: as §1

[14] = target: Neu5Ac(a2-3)Gal(b1-3)GlcNAc(b1-2)Man(a1-3)[Neu5Ac(a2-3)Gal(b1-3)GlcNAc(b1-2)Man(a1-6)]Man(b1-4)GlcNAc(b1-4)GlcNAc
Method in brief: as §1

[15] = target: Neu5Ac(a2-3)Gal(b1-4)GlcNAc(b1-2)[Neu5Ac(a2-3)Gal(b1-4)GlcNAc(b1-6)]Man(a1-6)[Neu5Ac(a2-3)Gal(b1-4)GlcNAc(b1-2)Man(a1-3)]Man(b1-4)GlcNAc(b1-4)GlcNAc
Method in brief: as §1

[16] = target: Neu5Ac(a2-3)Gal(b1-4)GlcNAc(b1-3)Gal(b1-4)GlcNAc(b1-3)Gal(b1-4)GlcNAc
Method in brief: as §1

[17] = target: Neu5Ac(a2-3)Gal(b1-4)GlcNAc(b1-3)Gal(b1-4)GlcNAc(b1-3)[Neu5Ac(a2-3)Gal(b1-4)GlcNAc(b1-3)Gal(b1-4)GlcNAc(b1-6)]GalNAc
Method in brief: as §1

[18] = target: Neu5Ac(a2-3)Gal(b1-4)GlcNAc(b1-6)GalNAc
Method in brief: as §1

[19] = target: Neu5Ac(a2-6)Gal(b1-4)GlcNAc(b1-2)Man(a1-3)[Neu5Ac(a2-6)Gal(b1-4)GlcNAc(b1-2)Man(a1-6)]Man(b1-4)GlcNAc(b1-4)GlcNAc
Method in brief: as §1

[20] = target: Neu5Ac(a2-6)Gal(b1-4)GlcNAc(b1-2)[Neu5Ac(a2-6)Gal(b1-4)GlcNAc(b1-4)]Man(a1-3)[GlcNAc(b1-4)][Neu5Ac(a2-6)Gal(b1-4)GlcNAc(b1-2)[Neu5Ac(a2-6)Gal(b1-4)GlcNAc(b1-6)]Man(a1-6)]Man(b1-4)GlcNAc(b1-4)GlcNAc
Method in brief: as §1

[21] = target: Neu5Ac(a2-6)Gal(b1-4)GlcNAc(b1-6)GalNAc
Method in brief: as §1

[22] = target: Neu5Ac(a2-6)Gal(b1-4)GlcNAc(b1-6)[Gal(b1-3)GlcNAc(b1-3)]Gal(b1-4)Glc
Method in brief: as §1

[23] = target: Neu5Ac(a2-6)GalNAc(b1-4)GlcNAc6S
Method in brief: as §1

[24] = target: Neu5Ac(a2-8)Neu5Ac(a2-8)Neu5Ac
Method in brief: as §1

[25] = target: Neu5Gc(a2-3)Gal(b1-3)[Fuc(a1-4)]GlcNAc
Method in brief: as §1

[26] = target: Neu5Gc(b2-6)Gal(b1-4)GlcNAc
Method in brief: as §1

B1: CvGal2 (Crassostrea virginica) (protein)
chain: MGSSHHHHHHSSGLVPRGSHMRIREAGKRKDTTKVYQIPDGLFPGQQVMLRGRVPWGSKSFSINFSATPRMGEGDILFHLNPRPSEGVCIRNALLNGSWGAEEKWQPYFPFDDGRSFSVKIEVTNDAFRTFVNGRPFVDFLHRTDFRAGKYLTLREGAEYYDVIFQSKPNIPLTTAIHNGMRIGKTIRIRGMCTAQDGFAINFNDNRNNIYFHFNARPAQRTVVRNSYFGSWGNEETAISKEFPFYPFLYFYASFVCMEDKFAVYVNDEHFIDFAHRGNPNNISVLQIKGSVNVLDTECLEPMGEDAMTEVDSGLENGDLFVLNGLMTERGKTFAVNFLNGFTENDDIALHFNPRKSTGEVVLNSRYGGAWQSEEKVALPGVFWSNRPLQVKVETKRNKFKIYVNGVDLAKYKIRGNVEDVHAVQVKGDVFLLETLLLKRLMKPVWERLTGGIRPGTWVTLQGTPKKNWQQFVVNFALDDTLDGDIAFHFNVRRGARQVVRNHRQSGAWGREETVTPFFAFDSEATFEIVFFVKEEKFLIYFNGKLFFEFVHRVPVERITHIYMDGDCNFYEPEVVI
**Q.** What does the source list for B1?
**A.** glycan array binding signal (z-score) [1]: -0.32; glycan array binding signal (z-score) [2]: -0.338; glycan array binding signal (z-score) [3]: -0.316; glycan array binding signal (z-score) [4]: -0.163; glycan array binding signal (z-score) [5]: 0.428; glycan array binding signal (z-score) [6]: -0.345; glycan array binding signal (z-score) [7]: -0.33; glycan array binding signal (z-score) [8]: -0.345; glycan array binding signal (z-score) [9]: -0.328; glycan array binding signal (z-score) [10]: -0.329; glycan array binding signal (z-score) [11]: -0.325; glycan array binding signal (z-score) [12]: -0.333; glycan array binding signal (z-score) [13]: -0.328; glycan array binding signal (z-score) [14]: -0.338; glycan array binding signal (z-score) [15]: -0.325; glycan array binding signal (z-score) [16]: -0.337; glycan array binding signal (z-score) [17]: -0.323; glycan array binding signal (z-score) [18]: -0.339; glycan array binding signal (z-score) [19]: -0.305; glycan array binding signal (z-score) [20]: -0.336; glycan array binding signal (z-score) [21]: -0.339; glycan array binding signal (z-score) [22]: -0.133; glycan array binding signal (z-score) [23]: -0.331; glycan array binding signal (z-score) [24]: -0.335; glycan array binding signal (z-score) [25]: -0.338; glycan array binding signal (z-score) [26]: -0.336
